Results reported in the supplement of paper PMC12632987.

T1: USP38, Q8NB14
T1 chain: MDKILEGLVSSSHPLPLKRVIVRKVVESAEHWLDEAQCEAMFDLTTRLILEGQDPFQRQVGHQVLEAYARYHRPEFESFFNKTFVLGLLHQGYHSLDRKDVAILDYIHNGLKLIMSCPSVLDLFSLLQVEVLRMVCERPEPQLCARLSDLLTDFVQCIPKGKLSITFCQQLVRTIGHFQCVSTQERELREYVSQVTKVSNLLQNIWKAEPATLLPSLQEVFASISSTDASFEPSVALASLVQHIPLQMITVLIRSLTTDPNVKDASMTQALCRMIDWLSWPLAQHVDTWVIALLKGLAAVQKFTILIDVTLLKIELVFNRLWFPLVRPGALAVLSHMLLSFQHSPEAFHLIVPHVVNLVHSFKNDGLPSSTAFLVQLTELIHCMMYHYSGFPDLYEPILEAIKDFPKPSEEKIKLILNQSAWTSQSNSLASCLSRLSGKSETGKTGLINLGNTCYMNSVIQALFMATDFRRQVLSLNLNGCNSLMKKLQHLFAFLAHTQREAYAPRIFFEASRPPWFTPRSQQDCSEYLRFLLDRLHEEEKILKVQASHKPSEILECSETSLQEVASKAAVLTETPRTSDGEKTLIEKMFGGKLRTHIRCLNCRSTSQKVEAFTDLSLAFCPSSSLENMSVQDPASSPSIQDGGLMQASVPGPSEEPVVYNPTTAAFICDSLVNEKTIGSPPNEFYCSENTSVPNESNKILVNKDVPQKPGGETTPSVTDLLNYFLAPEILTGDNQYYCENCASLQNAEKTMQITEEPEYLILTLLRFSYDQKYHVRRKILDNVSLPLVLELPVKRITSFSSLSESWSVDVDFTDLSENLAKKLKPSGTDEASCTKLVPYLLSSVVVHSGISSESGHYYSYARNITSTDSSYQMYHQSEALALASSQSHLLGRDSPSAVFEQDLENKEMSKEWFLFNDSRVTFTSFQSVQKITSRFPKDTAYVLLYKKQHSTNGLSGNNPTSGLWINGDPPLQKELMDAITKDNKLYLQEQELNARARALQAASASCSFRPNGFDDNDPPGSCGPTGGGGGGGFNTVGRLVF

B1: usp_38_diff_out_1_162_45 (protein)
chain: KVEEVLEEAERLLEEAEKLIEAAEKALAAGDLETARKYLDEAWDKLGELAKLLREARRLRRELSPERQEEVRKRLRELEERADELIDRLTELETEVFLRE
B2: usp_38_diff_out_22_74_485 (protein)
chain: SAEEEANAALRAEIDAKVADWNKYREEAERRIEEAIAAGRYREARRLLAELDDKTTDLIIWLNKQALANGAIHDYALAKAEEIRKKTTEVVERAEARLAA
B3: usp_38_diff_out_20_123_458 (protein)
chain: SSEALERAERLLRQAEQLLENAEQILKFVKAGALSEETVEEHIKFIETHIKYLEEELERLEEEHPELEELLERIREILERTRKVLEEIKKALEKRRKEKE
B4: usp_38_diff_out_20_123_448 (protein)
chain: SEALRARAEELLRRAEQLLENAKQILKFVKAGVLSEETVESHIKMIESQIEYIRREIERLRAEDPSLAPLLEEVERVVREVEEVLEEIKKAVEERKKEKA
B5: usp_38_diff_out_22_74_487 (protein)
chain: SAAEKAQEEAKKKLEELLKEFNEELEKYLKEAKKAIEAGNLKEARRILGEFTSKFAELSSKIAKAAWEAELPLDEIQKIMTDLTKKAAEAVKEMEEAIKA
B6: usp_38_diff_out_22_74_482 (protein)
chain: SAEAEAVAATKAEIEKLTAETLKKLDELYKEAKKYIEAGDYKNARRKLAEMDDLVTETVIYLNKVALAEGAVHDLALAKANEIRKKATEINEELEKLLKE
B7: usp_38_diff_out_20_123_455 (protein)
chain: SEELRERAERLLKRSKQLVENAKQILKFVKAGVLSEETVEEHIKFLEDLIKYFEEELERLKKEDPSLKELLEEVEAAIKEAKEVLKEIKEAAEKRKKEEE
B8: usp_38_diff_out_24_27_497 (protein)
chain: EEEKKEKLEKLIKKFEEILKLAKEAVGADLATRIRLSREIDELLEEARKLAEELGIEEVKKIVTEVAVKASIVLSGSEEMEEAIEEIEKLIEEAKKLLEE
B9: usp_38_diff_out_22_74_483 (protein)
chain: SAEEAETEALKKEIDEKVKKTKEELDRLRAEAKAAIAAGRYREARRLLAEMDDLVTDTVIWLNKVALAHGAVHDYALAKANEIREYATKINAELEALLEA
B10: usp_38_diff_out_1_162_46 (protein)
chain: EVEKLLEEAEKLLEEAKELIEKAKEAFKEGKLEEAEKYLDEAADKLGQLAKLLREARRLRRELSPERQEEVRKRLRELEERANELIDEYTELETEVFLAK
B11: usp_38_diff_out_20_123_446 (protein)
chain: MEEARERAERLLERARQLLENAKQILKFVKAGVLSKETIESNIKFIESQIEYLERERERLREEHPELEELLEEIDRVLEETREVLKEIKAAAAAREAAEA
B12: usp_38_diff_out_22_164_481 (protein)
chain: KEEEIKEKLKKEIEEKIKETKKELDKLFAKAKADPEKKEEYIKEARMLLIKTQKELLELIEKTVKENNLSEETKEELRSFLTVQMLKLLNYLDEKEEELK
B13: usp_38_diff_out_22_164_478 (protein)
chain: SEEEILKKVKEELEKLAEETKKELDKLFEEAKANPEKKEEYIQEAQMLIIKTQKEMNDYIEETVKKYNLSEETKEELKSHRTVLNLKVLNYLDEKIEELK
B14: usp_38_diff_out_24_27_495 (protein)
chain: EEEKKKLLEKLIEKFEKILELAKKAVGADLATRIKLSSEIDELLEEARKLAKELGIPEVEKLVTQVAIQASIVLSGSEEMEEAIKEIEKIIEELKKLLKE
B15: usp_38_diff_out_20_123_447 (protein)
chain: SEELRARAERLLRQAEQLLENAEQILKFVKAGVLSKETQKAHIEFIESQIETIRREIERLRAEDPSLAELLARIEEVLRKVEETLEEIKKAVEKREKEEA
B16: usp_38_diff_out_21_100_459 (protein)
chain: MEEIKKEIKEELEKAEKALKEAIKLLKEGAKKEEILKKLDEALSHLVRAQYLAAKISFELAHKISEIIDIVQEAKKLLDTDKEKALELLEKALKELKELK
B17: usp_38_diff_out_20_123_449 (protein)
chain: SEELRERAERLLRDAERLLENAKQILKFVEAGVLSEETVEAHIEMIEAHIEYIEREIERLRREDPSLAPLLERVERVLEEVKEVLEKIKEAAEKRKEEEK
B18: usp_38_diff_out_22_74_486 (protein)
chain: SAEAEEVAKIKAEIDKLVAELNAYLEKAKEEAEKAIAAGRLREARRIRAEMDDKVTDAIITLNKIALANGAIHDYALAKAQEIRDKSTKVFEEIDARLAA
B19: usp_38_diff_out_20_123_456 (protein)
chain: MEKAKEEAEKLLRRAKQLVENAEQVLKFVKAGVLSEEKAEEYIKSFEEHIKYIEKEVKKLKKEYPELKELLEEVEKEIKKAKKVLKELKEAVEKRKKEEE
B20: usp_38_diff_out_22_164_477 (protein)
chain: MEEKIKKEVKEKIEKIAEETKKKIDELFAEAKANPEKKEEYIKKARMLLIESNKEIKEYIEKTVKENNLSEETKEELNSHATVQNLKVLNYLDEKIEELK
B21: usp_38_diff_out_23_30_488 (protein)
chain: SPLEEAKKRLREAAEKARKEATEIKKKAEELKKKAENEYLKALANQVIDAANDFIEDLDIWLSRIDEYDEARLLRLTEYVEASLAHLKQLYEDLLKEFKK
B22: usp_38_diff_out_20_123_457 (protein)
chain: MEKLKAEAEALLKRAEALLENAKQILKFVKAGVLSEEQVEEHIEMIEEHIKYLEEELKKLKAAAPELKELLEKVEKAIKETKKVREEIKKELEKRRKEKE
B23: usp_38_diff_out_1_9_443 (protein)
chain: SVDDVIIEALEKALEDGLKELKELEKKAEKALKAGDKAQAEALLKRLIRNAEGLIAAAKDAIKLAKKAGLEERAKRLEEMLKEAEKLLEEAKKKLKELKA
B24: usp_38_diff_out_1_9_444 (protein)
chain: DVRREIAEALLEALERGLEELERLRARAEAALAAGDLARAEALLRRLVRNARGLEAAAEDLIEMAKEIGDEELARRAEEILERARRLREEAEARLAELAA
B25: usp_38_diff_out_20_123_452 (protein)
chain: AAALRAEAEALLARAQQLLENAEQVLKFVKAGVLSEETVEEHIEMFEAHIEYLEAERARLAAEAPELAPLLAQIDEAIAKAKEVLEKIKEELEKRREEEE
B26: usp_38_diff_out_1_162_44 (protein)
chain: AVEETLAQLEEALERAERLIEEAERALEEGDLERARELLDEAADTLGRAAQLLREARRLSRELSPEERARVRERLRELNERLDELIDRLTELEREVFLRE
B27: usp_38_diff_out_22_74_484 (protein)
chain: SAEEEETEKLRKEIEERKAETLARLEELRAAARAALAAGDERAARRLLAELDDLVTDTVIWLNKVALAHGAIHDYALETALEIRERATAIVAELEAALAA
B28: usp_38_diff_out_22_164_479 (protein)
chain: SEEEILEKLKEEIEKLAEETKKKLEELAKKAKENPEKKEEYLKQMRMLVIQTQQKMGDLIDEAAKKYNLSEETVEELRSHRTVQSLKVLNYLDELEKELE
B29: usp_38_diff_out_20_123_450 (protein)
chain: SEELREEAEELLRRAEQLLENSEQILKFVKAGVLSEETIKSHIEMIESQIKYIEEKIERLRKEDPSLEPLLEEVEKIREEVKKTLEEIKKAAEERKKEEA
B30: usp_38_diff_out_20_123_451 (protein)
chain: SEELRKEAEELLKRAKQLLENAKQILKFVKAGVLSEETIEAHIKMIESQIKYIEEKIKELREKDPSLKPLLEEVEKVVKEVKETLKEIKEAAEKRRKEKA
B31: usp_38_diff_out_1_162_48 (protein)
chain: EVEELLKKAKEKLKEAKELIKKAKEALKAGDLETAKKYLDKAWDLLGELAKLLREARRKMRELSPEERKKVRKELKKLEEEADKLIDELTKLETEVFLKE
B32: usp_38_diff_out_20_123_454 (protein)
chain: SEELRKEAEELLRRAEQLLENAEQILKFVKAGVLSLEKVEEHIKFIEEHIKYLEEKLKELKKKDKSLKELLEKIEELIKKTKEVLKEIKEAVEKRKKEAA

Target: T1, USP38, Q8NB14
Assay: median log2 fold change of GCK-ALFA target abundance (FLAG IP / Myc IP barcode read proportion) (log2 ratio); each designed protein is fused to an ALFA-tag nanobody in HEK293 cells to bring the named protein to FLAG-tagged glucokinase (GCK); Myc marks an untargeted standard; higher = target protein stabilised (more abundant)
Conditions: target protein: 3xFLAG-MCP-GCK-ALFA reporter; HEK293 landing pad (RPLP)
Outline: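 HEK293 landing-pad cells received a recombined binder library fused to the ALFA nanobody and were induced with 2 μg mL^−1 doxycycline, then transfected with a plasmid encoding a FLAG-tagged target and a Myc-tagged standard. Lysates were collected after 48 h for anti-FLAG and anti-Myc immunoprecipitation, and the circular RNA barcodes were reverse transcribed, amplified and sequenced. Target abundance for each binder is the median log2 ratio of FLAG to Myc barcode read proportions. Barcodes had to reach a proportion of at least 10^−7 in both replicates, each binder needed at least 3 barcodes per replicate, a pseudocount of 10^−6 was applied, and the two replicates were pooled.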

With B1 as the binder, how does the “median log2 fold change” value read?
Its value is -0.331.

B2 was tested. Which “median log2 fold change” value did it give?
The value was -0.0773.

For B3, which “median log2 fold change” value is on record?
Its value is 0.0141.

How did the “median log2 fold change” value turn out when B4 was run?
Its value is 0.273.

For B5, which “median log2 fold change” value is on record?
The value was -0.392.

How did the “median log2 fold change” value turn out when B6 was run?
Its value is 0.312.

B7 was tested. Which “median log2 fold change” value did it give?
Its value is 0.12.

How did the “median log2 fold change” value turn out when B8 was run?
The value was 0.276.

How did the “median log2 fold change” value turn out when B9 was run?
Its value is 0.0676.

B10 was tested. Which “median log2 fold change” value did it give?
Its value is -1.08.

How did the “median log2 fold change” value turn out when B11 was run?
The value was 0.247.

For B12, which “median log2 fold change” value is on record?
The value was -0.692.

B13 was tested. Which “median log2 fold change” value did it give?
Its value is 0.187.

B14 was tested. Which “median log2 fold change” value did it give?
Its value is 0.368.

For B15, which “median log2 fold change” value is on record?
Its value is 0.258.

With B16 as the binder, how does the “median log2 fold change” value read?
The value was -0.0676.

With B17 as the binder, how does the “median log2 fold change” value read?
Its value is 0.117.

B18 was tested. Which “median log2 fold change” value did it give?
The value was -0.198.

How did the “median log2 fold change” value turn out when B19 was run?
Its value is 0.134.

For B20, which “median log2 fold change” value is on record?
Its value is 0.309.

How did the “median log2 fold change” value turn out when B21 was run?
The value was 0.13.

For B22, which “median log2 fold change” value is on record?
Its value is 0.24.

How did the “median log2 fold change” value turn out when B23 was run?
The value was 0.0775.

Which “median log2 fold change” value does the source give for B24 here?
Its value is -0.00975.

How did the “median log2 fold change” value turn out when B25 was run?
Its value is 0.438.

Which “median log2 fold change” value does the source give for B26 here?
The value was 0.133.

With B27 as the binder, how does the “median log2 fold change” value read?
Its value is 0.0294.

How did the “median log2 fold change” value turn out when B28 was run?
Its value is 0.177.

How did the “median log2 fold change” value turn out when B29 was run?
The value was 0.529.

For B30, which “median log2 fold change” value is on record?
The value was 0.227.

How did the “median log2 fold change” value turn out when B31 was run?
The value was -0.368.

For B32, which “median log2 fold change” value is on record?
The value was 0.308.
